The source made the active and inactive calls. Calls follow the shape of the full dose curve.
Test: qHTS Assay for Inhibitors of Influenza NS1 Protein Function: Viral Replication TCID50 SAR for Probe
Settings: Influenza virus replication in cells, TCID50 titer reduction
Description: Influenza is a world-wide public health problem and emerging forms of the virus have the potential to cause a pandemic of equal or greater magnitude to the outbreaks recorded in 1918, 1957 or 1968. Vaccine development is proceeding and there also exist two classes of anti-influenza compounds. However these therapeutic modalities are neither fully effective nor widely enough available to fulfill global needs. In addition their potential usefulness against newly emergent strains is not known. Efforts are needed to develop novel agents against influenza virus, including broad-spectrum agents. Identification of small molecules that inhibit NS1 function either directly or by interfering with specific cellular pathways may be a key to increasing our defense against the virus.
We have miniaturized and optimized a cell based assay in which NS1 from influenza A is expressed in the budding yeast S. cerevisiae. NS1 is a multi-functional protein that counters the host innate immune response and facilitates viral versus cellular gene expression. Expression of NS1 causes a pronounced slow growth phenotype in yeast due to its intrinsic molecular activities. Small molecules that suppress the slow growth phenotype can be identified by a straightforward growth recovery assay using optical density (OD) as the measurement. The same yeast strain not expressing NS1 was used as positive control in the yeast growth recovery assay.
Hits resulting from this primary screen and other follow-up screens, were tested in two concentrations in this viral replication assay.
NIH Chemical Genomics Center [NCGC]
NIH Molecular Libraries Probe Centers Network [MLPCN]
Assay Submitter (PI): Daniel Engel, University of Virgina
Cell monolayers were infected at an m.o.i. of 0.1 for 48 h in the presence or absence of the compound, which was added at the beginning of infection. Virus titres were determined by TCID50 analysis (Reed, L. J. & Muench, H. (1938). A simple method of estimating fifty per cent endpoints. Am J Epidemiol 27, 493-497).

Row | SMILES | Potency
1 | COc1cc(-c2ccnc3c2c(C)nn3-c2cccc(C(F)(F)F)c2)ccc1O | 0.0827 µM (active)
2 | COc1cc(-c2ccnc3c2c(C)nn3-c2ccc(C(F)(F)F)cc2)ccc1O | 0.155 µM (active)
3 | Cc1nn(-c2ccc(Cl)cc2)c2nc(N)c(C#N)c(-c3ccc(O)c(O)c3)c12 | 0.279 µM (active)
4 | COc1cc(-c2c(C#N)c(N)nc3c2c(C)nn3-c2ccc(F)cc2)ccc1O | 0.101 µM (active)
5 | Cc1ccc(-n2nc(C)c3c(-c4ccc(O)c(O)c4)c(C#N)c(N)nc32)cc1C | 0.234 µM (active)
